FBPA coupling cs: coupling enzyme interference in Giardia aldolase counter-screen | activity change, negative = inhibition, % at 58.2 µM, hits read low | AID 2472 | coupling enzyme system counterscreen, AmpLite Red fluorescence | 0.67% of 290,000 active; in the data active = activity change below about -30%; note: % is set by controls: 0 for no effect and ±100 for the full control effect
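Compounds tested against the coupling enzymes alone at 57.5 uM final; readout was AmpLite Red fluorescence (525/598 nm) after 20 min at RT.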
TR SRC2 fluor cs: alters Texas Red total fluorescence, flagging assay interference; TRb/SRC2 Texas Red total fluorescence interference; Potency, µM (top dose mostly 106 µM), for the others: at the top dose fluorescence change, negative = quenching; 0.29% of 280,000 active; active = well fitted curve in either direction with a large enough effect; inconclusive = small, poorly fitted or top-dose-only effect; note: potency is the fitted concentration of half-maximal effect; % is set by controls: 0 for no effect and ±100 for the full control effect
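Human TRb ligand-binding domain at 0.6 uM with 20 nM Texas Red SRC2 peptide in Tris buffer containing 1 uM T3 and 5% DMSO, incubated with compound 5 h at ambient temperature. Total fluorescence (555/632 nm) calculated as parallel + 2 × perpendicular.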
KDM4E inh: blocks human JMJD2E demethylase activity; Potency, µM (series often up to 57.1 µM), inactives show at the top dose activity change, negative = inhibition, most hits filed as inhibitors; B2RXH2; JMJD2E catalytic domain, FDH-coupled NADH fluorescence (FDH is formaldehyde dehydrogenase); 1.6% of 230,000 active; active = well fitted inhibition curve with a large enough effect, not every such curve was filed as active; inconclusive = small, poorly fitted or top-dose-only effect, or another doubt; inactive = no such curve, though single readings can be large or run the other way;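 note: potency is the fitted concentration of half-maximal effect; 0% = wells with enzyme and -100% = buffer wells without enzyme; nearly all actives have a fitted effect of over 50% in size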
Target sequence (B2RXH2 1-337 limits assumed): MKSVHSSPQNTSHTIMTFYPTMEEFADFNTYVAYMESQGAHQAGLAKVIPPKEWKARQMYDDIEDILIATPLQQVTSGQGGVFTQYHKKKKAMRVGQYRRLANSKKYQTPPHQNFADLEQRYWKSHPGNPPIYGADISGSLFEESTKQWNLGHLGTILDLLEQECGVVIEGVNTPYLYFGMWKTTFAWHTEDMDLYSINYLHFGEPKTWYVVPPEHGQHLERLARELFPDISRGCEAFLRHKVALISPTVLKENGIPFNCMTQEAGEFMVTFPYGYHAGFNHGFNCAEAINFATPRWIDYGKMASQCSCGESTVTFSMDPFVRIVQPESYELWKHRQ
HTT aggregate: reduces HttQ103-GFP aggregates in PC12 cells. PC12 HttQ103-GFP aggregates, Acumen cytometry, 40 h. Potency, µM (doses to about 46.1 µM), for the others: top-dose activity change, negative = inhibition, hits mostly inhibitors. 1.1% of 220,000 active. AID 1688; note: potency is the fitted concentration of half-maximal effect; % is set by controls: 0 for no effect and ±100 for the full control effect; nearly all actives have a fitted effect of over 60% in size
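Aggregates are detected as GFP objects 1–25 µm with signal 6 STDEV over background in lysates of induced PC12 cells. These carry Huntingtin exon 1 with 103 glutamines fused to GFP under an ecdysone promoter; compounds titrated.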
HTT ATP protect: cytoprotection in Huntington HTT-Q103 PC12 cell model; PC12 HTT-Q103 induced, cytoprotection, ATP luminescence, 40 h; Potency, µM (titrated, usually from 56.4 µM), for the others: cytoprotection (ATP increase), most hits filed as activators; 0.14% of 230,000 active; AID 1471; note: potency is the fitted concentration of half-maximal effect; % of control where 0% means no effect; nearly all actives have a fitted effect of over 45% in size
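Readout: ATPlite luminescence (ATP level). Model: stable PC12, inducible Htt exon1 Q103-GFP. Inducer: tebufenozide, 100 nM final. Compounds: dose series. No G418 in medium.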
TRb SRC2 PPI: TRbeta-SRC2 interaction inhibition; P10828; TRbeta-SRC2 peptide binding, fluorescence polarization; receptor liganded with 1 µM T3; Potency, µM (titrated, usually from 106 µM), for inactives: at the top dose activity change, negative = inhibition, usual class: inhibitors; 0.065% of 280,000 active;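 note: potency is the fitted concentration of half-maximal effect; plate controls were bound peptide for no effect and peptide without receptor for full effect; nearly all actives have a fitted effect of over 50% in size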
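Fluorescence polarization of 20 nM Texas Red SRC2 peptide with 0.6 uM human TRb ligand-binding domain, in Tris buffer with 1uM T3 and 5% DMSO. Incubated 5 hr ambient; normalized to unbound and bound controls.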
Active calls of the source: *; u = inconclusive; x = not tested or not shown; [ ] = remark or other dose. Rows were chosen to be rich in hits. Some 2% of all compounds tested hit in one or more screens of this group. Unless noted, calls come from the whole dose curve; as a rule, active = well fitted curve in the direction sought with a large enough effect; inconclusive = small, poorly fitted or top-dose-only effect, or another doubt; inactive = no such curve, though single readings can be large; an effect the other way counts as inactive or inconclusive.

SMILES	FBPA coupling cs	TR SRC2 fluor cs	KDM4E inh	HTT aggregate	HTT ATP protect	TRb SRC2 PPI
Cc1ccc(C)c(N2CCN(S(=O)(=O)c3ccc(-c4cnc(C5CC5)o4)cc3)CC2)c1	x	0%	x	x	x	2%
COc1ccc(-n2ccnc(NCc3ccc(C)cc3)c2=O)cc1OC	x	-1%	x	x	x	0%
CCOC(=O)N1CCC(NC(=O)c2ccc(Cl)cc2)CC1	1	-4%	-3%	-28%[9.22 µM]	10%[10 µM]	4%
CC(=O)C(C(C)=O)c1c(Cl)c(O)c(O)c2c(C(=O)c3ccccc3)coc12	-12	-2%	16µM*	u	-22%	4%
COc1ccc2[nH]c(=O)c(C(c3nnnn3CC3CCCO3)N3CCCCC3)cc2c1 (centres undefined)	0	0%	u	10%[9.22 µM]	0%[10 µM]	6%
COc1cccc(-c2nnc(NC(=O)c3cccc(F)c3)o2)c1	-1	-3%	u	6%[9.22 µM]	19%[10 µM]	11%
O=C(CN1CCN(S(=O)(=O)c2ccc(F)cc2)CC1)c1ccc(O)c(O)c1	-6	-10%	4.5µM*	-22%	-17%	-2%
CC(=O)[C@@H]1[C@H]2[C@@H](C(=O)[C@H]3OC[C@H]2O3)[C@@H]2C=Cc3ccccc3N12	x	x	x	x	-14%	x
C#CCOCCOCCOCCNc1nc(N2CCN(C(=O)[C@H](CCCCN)n3cc([C@@H](N)C(C)CC)nn3)CC2)nc(N2CCN(C(=O)[C@H](CCCCN)n3cc([C@@H](N)CO)nn3)CC2)n1 (some centres undefined)	5	-3%	20µM*	3%[9.22 µM]	40%[10 µM]	0%
CCN(Cc1ccccc1)C(=O)Cn1c(=O)n(-c2ccc(F)c(Cl)c2)c(=O)c2sc3ccccc3c21	x	9%	x	x	x	1%
Cn1c(=O)oc2cc(S(=O)(=O)NCc3ccncc3)ccc21	4	-4%	9%	8.9µM*	-23%[0.074 µM]	-9%
CC1(C)CC(NCCCCCCNC2CC(C)(C)NC(C)(C)C2)CC(C)(C)N1	x	1%[201 µM]	x	x	x	6%[201 µM]
Cn1cc(-c2nc3cncnc3n(CCN)c2=O)c2ccccc21	-10	x	x	x	-6%	x
Cc1c(NC(=O)c2cc(=O)c3cc(Cl)ccc3o2)c(=O)n(-c2ccccc2)n1C	x	u	x	x	x	2%
Cc1c(CBr)[n+](=O)c2c(n1[O-])C(Br)CCC2Br (centres undefined)	-5	-1%	28µM*	20%[9.22 µM]	-10%[10 µM]	0%
Cc1ccc(CNC(=O)c2cc3c(C)nc4ccccc4c3o2)cc1	-2	0%	0%	11µM*	36%[10 µM]	-1%
CCCOc1cccc(C2c3c(oc4ccc(F)cc4c3=O)C(=O)N2CCCN2CCOCC2)c1 (centres undefined)	x	1%	x	x	x	2%
Cn1c2c(c(=O)n(C)c1=O)C(CC(=O)Nc1ccccc1)C(=O)N2 (centres undefined)	1	0%	-3%	5µM*	-7%[0.074 µM]	-7%
Cc1cc(/C=C2\NC(=O)NC2=O)c(C)n1-c1ccc(N2CCOCC2)cc1	-14	-3%	16µM*	2%[9.22 µM]	3%[10 µM]	-3%
COc1cc([C@@H](O)CO)ccc1OS(=O)(=O)O	x	x	x	x	4%[1.9 µM]	x
O=C(Nc1ccc(F)cc1)c1ncn(-c2ccccc2)n1	x	1%	x	x	x	-2%
CCC(CO)[n+]1c(C)cc(/C=C2\Sc3ccccc3N2Cc2ccccc2)cc1C (centres undefined)	-12	-1%	-11%	20µM*	-66%[10 µM]	2%
CSc1nsc(/C=C/Nc2ccc(F)cc2F)c1C#N	-14	-1%	u	1%	-22%	5%
COC(=O)CC1Oc2ccc(Cl)cc2-n2cc(-c3ccccc3)nc21 (centres undefined)	x	0%	x	x	x	-3%
Cc1cc(N=Cc2c(O)ccc3ccccc23)no1	-43*	u	-20%	18%	26%	50µM*
SMILES	FBPA coupling cs	TR SRC2 fluor cs	KDM4E inh	HTT aggregate	HTT ATP protect	TRb SRC2 PPI
Cn1cnc2c(N3CCCCC3)nccc21	-8	0%	u	6%	0%[10 µM]	-1%
CN(C)S(=O)(=O)Nc1ccccc1C(N)=O	-2	0%	u	3.5µM*	-7%	1%
O=C(c1ccccc1)N1CCN(c2ncnc3sc4c(c23)CCC4)CC1	13	2%	0%	35µM*	0%[10 µM]	-19%
CCOC(=O)NC1(Nc2ccc(Cl)cn2)Oc2ccccc2O1	-9	-5%	25µM*	3%[9.22 µM]	-66%[4.97 µM]	3%
COC(=O)c1c[nH]n2c(=O)c(Cl)c(C)nc12	-3	-2%	-27%	-2%	x	5%
FC(F)(F)c1ccc2c(c1)C1C=CCC1C(c1ccncc1)N2 (centres undefined)	-11	6%	u	5%	-9%	12%
Oc1cccc(C=Nc2cccc3ccccc23)c1O	-14	x	x	x	x	x
N#CC1=C(N)SC(N)=C(C#N)C1CCC1CCCCC1	3	4%	u	0.89µM*	10%[10 µM]	-16%
C/C(=C1/C(=O)N(c2ccc([N+](=O)[O-])cc2)N=C1c1ccccc1)N(C)C	-1	-3%	2%	13µM*	-38%	3%
O=C(N/N=C/c1c(O)n(-c2ccccc2Cl)c(=O)c2ccccc12)C1COc2ccccc2O1 (centres undefined)	15	-9%	u	13µM*	4%[10 µM]	-22%
Cc1nn(-c2ccccn2)c2c1C(=O)C(Br)CC2 (centres undefined)	-64*	-11%	-25%	-12%	u	u
N#Cc1cccc(-n2nnnc2-c2ccc3c(c2)OCO3)c1	1	-1%	0%	3%	2%	-1%
O=C(CCN1CCN(c2ccccc2F)CC1)c1ccc(Br)cc1	3	5%	25µM*	8%	-31%	-2%
CCOC(=O)c1cnc2sc3c(n2c1=O)CCCC3	-1	-6%	u	8.9µM*	-12%[10 µM]	-4%
CCCCC[C@H](O)/C=C/[C@@H]1[C@@H](C/C=C\CCCC(=O)OC)[C@@H](O)C[C@H]1O	-5	2%	4µM*	17%	x	2%
C=CCNc1nc(-c2c(C)nc3sccn23)cs1	-4	-2%	-26%	-19%	22%[10 µM]	-11%
Cc1ccc(Cc2cnc(N3C(=N)SC(C)C3=O)s2)cc1 (centres undefined)	0	0%	-3%	-19%	-74%	2%
COc1cc(/C=C(\C#N)C(=O)N2CCCCC2)ccc1O	3	x	x	x	x	x
O=C1C=C(Nc2ccccc2)c2ccccc2C1=O	-49*	-2%	-25%	4.5µM*	-186%	-14%
O=C(O)C(Cc1ccccc1)N1CCS(=O)(=O)CC1 (centres undefined)	0	-3%	13%	5%	2µM*	-3%
COCCCN=C1NN=C(c2cc(C)n(-c3ccccc3F)c2C)CS1	-3	-9%	32µM*	u	-114%	-10%
CC(=O)OC[C@@H]1O[C@@H](O/N=C2/C[C@@H](O)[C@@H](O)[C@@H]3[C@@H]4C(=O)N(C[C@@H]5CCCO5)C(=O)[C@H]4CC[C@H]23)[C@H](OC(C)=O)[C@H](OC(C)=O)[C@@H]1OC(C)=O	8	u	x	x	28%[10 µM]	2%[11.2 µM]
O=C(Nc1sc2c(c1C(=O)O)CCC2)c1ccc(F)cc1	1	-2%	-8%	-10%	-76%	9%
CCOC(=O)N1CCC(Nc2nc3ccccc3nc2NS(=O)(=O)c2ccc(Cl)cc2)CC1	12	-1%	u	11µM*	-8%[0.074 µM]	3%

Compound activity deposited in PubChem by National Center for Advancing Translational Sciences (NCATS).
